According to PubChem BioAssay (NCATS):
Several values for one entry are separate records, joined by “and”; a condition that tells them apart may be missing. Equal values may be shown once. Results filed as inconclusive are left out. Activity calls are given as the source filed them. Calls come from the whole dose curve; as a rule, active = well fitted curve in the direction sought with a large enough effect; inconclusive = small, poorly fitted or top-dose-only effect, or another doubt; inactive = no such curve, though single readings can be large; an effect the other way counts as inactive or inconclusive.

How the values were obtained:
[1] = qHTS Assay for Identifying Gametocytocidal Compounds (AID 743244);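 note: % is set by controls: 0 for no effect and ±100 for the full control effect; actives lower the fluorescent signal which means gametocytes are killed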; conditions: P. falciparum 3D7 stage III-V gametocytes, alamarBlue, 72 h; max response: stronger effect = lower value
Summary of the method: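 Stage III–V gametocytes of P. falciparum 3D7 were seeded at 20,000 cells/well onto pre-dispensed compounds. After 72 h, 37 °C, 5% CO2, alamarBlue was added for another 24 h.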

[2] = qHTS assay for measurement of the activity of small molecule inhibitors on Zika virus induced Caspase-3 activity in human iPSC derived neural progenitor cells (hNPCs) (AID 1224857); note: % of control where 0% means no effect; nearly all actives have a fitted effect of over 65% in size
Summary of the method: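 Values are percent inhibition of virus-induced caspase-3/7 signal, scaled between uninfected cells and ZIKV-infected cells. Infection used 2 FFU/cell for 6 h after 1 h compound exposure.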

[3] = qHTS assay for measurement of the activity of small molecule inhibitors on Zika virus induced Caspase-3 activity in human astrocytoma cells (AID 1224859);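 note: plate controls were ZIKV-infected untreated cells for no effect and uninfected cells for full effect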
Summary of the method: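 Compound added 1 h pre-infection; ZIKV 2 FFU/cell on SNB-19 cells, 6 h, 37 C/5% CO2. Caspase-Glo 3/7 luminescence; values as % inhibition of ZIKV-induced caspase activity.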

[4] = qHTS assay to identify small molecule inhibitors of chordoma cells - UCH-1 (AID 1259355); note: % is set by controls: 0 for no effect and ±100 for the full control effect; nearly all actives have a fitted effect of over 55% in size
Summary of the method: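 Luminescent ATP read-out (CellTiter-Glo, 30min at room temperature) measured viability of UCH-1 cells exposed for 48hr to test drugs at 15 concentrations, co-dosed with a five-agent combination of auranofin, camptothecin, doxorubicin, rubitecan and topotecan.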

[5] = qHTS assay to identify small molecule inhibitors of chordoma cells - UCH-2 (AID 1259356); note: series mostly up to about 46 µM; % is set by controls: 0 for no effect and ±100 for the full control effect

Cc1cccn2c(=O)c(-c3nnn[nH]3)cnc12
inactive: max response [1] -1.77% | outcome [2] | outcome [3] | Potency [4] | Potency [5]

Cc1c(C)n(CCN(C)C)c2ccc(C(=O)OCCN(C)C)cc12
inactive: max response [1] 8.04% | outcome [2] | outcome [3] | Potency [4] | Potency [5]

Cc1c(C)n(Cc2ccccc2)c2ccc(C(=O)OCCN(C)C)cc12
inactive: max response [1] 28.3% | outcome [2] | outcome [3] | Potency [4] | Potency [5]

COc1ccc(/C=C/C(=O)c2ccc(OC)cc2OC)cc1
inactive: max response [1] -14.8% | outcome [2] | outcome [3] | Potency [4] | Potency [5]

CCOC(=O)/C=C(C)/C=C/C=C(C)/C=C/c1c(C)cc(OC)c(C)c1C
inactive: max response [1] 14.1% | outcome [2] | outcome [3] | Potency [4] | Potency [5]

C[C@H]1[C@H](NC(=O)/C(=N/OC(C)(C)C(=O)O)c2csc(N)n2)C(=O)N1S(=O)(=O)O (stereo in doubt)
inactive: max response [1] -0.904% | outcome [2] | outcome [3] | Potency [4] | Potency [5]

C#C[C@]1(O)CC[C@H]2[C@@H]3CCC4=CC(=O)CC[C@@H]4[C@H]3CC[C@@]21C
inactive: max response [1] 8.68% | outcome [2] | outcome [3] | Potency [4] | Potency [5]

CCCCN1CCCC1C(=O)Nc1c(C)cc(C)cc1C (stereo not given)
inactive: max response [1] -5.69% | outcome [2] | outcome [3] | Potency [4] | Potency [5]

CCN1CCC[C@H]1CNC(=O)c1c(OC)ccc(Br)c1OC
inactive: max response [1] -8.08% | outcome [2] | outcome [3] | Potency [4] | Potency [5]

CN(C/C=C/c1ccccc1)Cc1cccc2ccccc12
inactive: max response [1] 6.22% | outcome [2] | outcome [3] | Potency [4] | Potency [5]

CCCCC1=NC2(CCCC2)C(=O)N1Cc1ccc(-c2ccccc2-c2nn[nH]n2)cc1
inactive: max response [1] 1.29% | outcome [2] | outcome [3] | Potency [4] | Potency [5]

CCN(CC)CCNC(=O)COc1ccc(Cl)cc1
inactive: max response [1] -6.47% | outcome [2] | outcome [3] | Potency [4] | Potency [5]

NC(=O)CC[C@@H]1NC(=O)[C@H](Cc2ccccc2)NC(=O)[C@H](Cc2ccc(O)cc2)NC(=O)CCSSC[C@@H](C(=O)N2CCC[C@H]2C(=O)N[C@@H](CCCN=C(N)N)C(=O)NCC(N)=O)NC(=O)[C@H](CC(N)=O)NC1=O
inactive: max response [1] 1.03% and -0.48% | outcome [2] | outcome [3] | Potency [4] | Potency [5]

C/C=C/c1ccc(OC)cc1
inactive: max response [1] 16% | outcome [2] | outcome [3] | Potency [4] | Potency [5]

CCOC(=O)[C@H](CCc1ccccc1)N[C@@H](C)C(=O)N1Cc2ccccc2C[C@H]1C(=O)O
inactive: max response [1] 4.65% | outcome [2] | outcome [3] | Potency [4] | Potency [5]

O=C(OCC(O)CO)c1ccccc1Nc1ccnc2cc(Cl)ccc12 (stereo not given)
inactive: max response [1] 7.94% | outcome [2] | outcome [3] | Potency [4] | Potency [5]

C#C[C@]1(OC(C)=O)CC[C@H]2[C@@H]3CCC4=C[C@@H](OC(C)=O)CC[C@@H]4[C@H]3CC[C@@]21C
inactive: max response [1] -2.21% and -10.1% | outcome [2] | outcome [3] | Potency [4] | Potency [5]

CN=C(NC#N)NCCSCc1csc(N=C(N)N)n1
inactive: max response [1] 5.67% | outcome [2] | outcome [3] | Potency [4] | Potency [5]

CCCCOc1ccc(OCCCN2CCOCC2)cc1
inactive: max response [1] 1.4% | outcome [2] | outcome [3] | Potency [4] | Potency [5]

CCN(CCCc1ccccc1)CCCc1ccccc1
inactive: max response [1] 0.141% | outcome [2] | outcome [3] | Potency [4] | Potency [5]

COc1cc(N)c(Cl)cc1C(=O)NC1CCN(CCCOc2ccc(F)cc2)CC1OC (stereo not given)
inactive: max response [1] -0.854% | outcome [2] | outcome [3] | Potency [4] | Potency [5]

Nc1ccc(/C=C/c2ccc(N)cc2S(=O)(=O)O)c(S(=O)(=O)O)c1
inactive: max response [1] 1.42% | activity change, negative = inhibition [2] -14.7% [at 0.568 µM] | activity change, negative = inhibition [3] -3.2% [at 0.568 µM] | Potency [4] | Potency [5]

CN(C(=O)CN(CCO)CC(=O)N(C)C(C)(C)Cc1ccccc1)C(C)(C)Cc1ccccc1
inactive: max response [1] -1.55% | outcome [2] | outcome [3] | Potency [4] | Potency [5]

Cc1c(F)c(N2CCNC(C)C2)cc2c1c(=O)c(C(=O)O)cn2C1CC1 (stereo not given)
inactive: max response [1] -1.28% | outcome [2] | outcome [3] | Potency [4] | Potency [5]

C[C@]12CC[C@H]3[C@@H](CCC4=CC(=O)CC[C@@]43C)[C@@H]1CC[C@@H]2C(=O)CO
inactive: max response [1] 8.05% | outcome [2] | outcome [3] | Potency [4] | Potency [5]
